11 compounds from ChEMBL document CHEMBL5724796, “Tm Shift (DSF) assay results for EUbOPEN Chemogenomics Library” (2024) can be followed below.

Molecules are shown by their SMILES. Non-standard residues stand in square brackets, D forms with d. Residues, ends and D or L forms follow the SMILES beside them. *: point of attachment. Benzoyl(4-tBu) = CC(C)(C)c1ccc(C(=O)*)cc1; Lys(Et2) = CCN(CC)CCCC[C@H](N)C(=O)O

Common to all, as to conditions: Compound concentration 20.0 uM
In assay [1] the target is Tyrosine-protein kinase ABL1 (Homo sapiens) (UniProt P00519).
Sequence of Tyrosine-protein kinase ABL1 (Homo sapiens) (P00519 whole entry): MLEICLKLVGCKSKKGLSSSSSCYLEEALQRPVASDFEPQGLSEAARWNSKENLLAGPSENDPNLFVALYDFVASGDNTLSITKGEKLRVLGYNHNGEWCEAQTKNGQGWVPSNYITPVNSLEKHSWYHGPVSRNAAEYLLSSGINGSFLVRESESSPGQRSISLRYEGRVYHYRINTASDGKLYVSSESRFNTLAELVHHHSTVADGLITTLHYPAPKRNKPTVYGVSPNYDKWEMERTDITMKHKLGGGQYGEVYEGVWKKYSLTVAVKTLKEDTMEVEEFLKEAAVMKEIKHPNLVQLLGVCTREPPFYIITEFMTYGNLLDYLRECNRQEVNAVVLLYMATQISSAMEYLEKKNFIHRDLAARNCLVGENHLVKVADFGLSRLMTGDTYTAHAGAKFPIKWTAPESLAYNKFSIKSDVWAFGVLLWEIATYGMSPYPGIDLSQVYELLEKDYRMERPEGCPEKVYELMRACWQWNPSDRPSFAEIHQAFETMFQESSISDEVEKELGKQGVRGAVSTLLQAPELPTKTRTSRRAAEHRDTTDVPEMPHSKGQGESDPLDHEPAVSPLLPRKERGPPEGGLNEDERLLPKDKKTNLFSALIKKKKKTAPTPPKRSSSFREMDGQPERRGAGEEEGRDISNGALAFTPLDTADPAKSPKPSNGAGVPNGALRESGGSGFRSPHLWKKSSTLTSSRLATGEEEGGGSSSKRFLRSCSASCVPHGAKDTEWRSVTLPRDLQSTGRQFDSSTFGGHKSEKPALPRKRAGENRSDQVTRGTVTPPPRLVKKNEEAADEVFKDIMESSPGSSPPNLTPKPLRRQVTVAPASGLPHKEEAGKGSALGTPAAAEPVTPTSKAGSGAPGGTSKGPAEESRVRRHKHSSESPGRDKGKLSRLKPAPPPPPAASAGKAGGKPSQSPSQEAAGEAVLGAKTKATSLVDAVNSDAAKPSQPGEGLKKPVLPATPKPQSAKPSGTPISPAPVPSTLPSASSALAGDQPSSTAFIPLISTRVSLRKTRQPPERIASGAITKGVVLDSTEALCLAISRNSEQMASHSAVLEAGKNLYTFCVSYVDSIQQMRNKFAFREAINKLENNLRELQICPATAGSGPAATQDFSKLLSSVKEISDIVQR
For assay [2], the target named is Bromodomain-containing protein 4 (Homo sapiens) (UniProt O60885).
Assay [3] deals with Cyclin-dependent kinase 2 (Homo sapiens) (UniProt P24941).
Assay [4] concerns the target Casein kinase I isoform delta (Homo sapiens) (UniProt P48730).
The target of assay [5] is Glycogen synthase kinase-3 beta (Homo sapiens) (UniProt P49841).
Sequence of Glycogen synthase kinase-3 beta (Homo sapiens) (P49841 whole entry, looked up): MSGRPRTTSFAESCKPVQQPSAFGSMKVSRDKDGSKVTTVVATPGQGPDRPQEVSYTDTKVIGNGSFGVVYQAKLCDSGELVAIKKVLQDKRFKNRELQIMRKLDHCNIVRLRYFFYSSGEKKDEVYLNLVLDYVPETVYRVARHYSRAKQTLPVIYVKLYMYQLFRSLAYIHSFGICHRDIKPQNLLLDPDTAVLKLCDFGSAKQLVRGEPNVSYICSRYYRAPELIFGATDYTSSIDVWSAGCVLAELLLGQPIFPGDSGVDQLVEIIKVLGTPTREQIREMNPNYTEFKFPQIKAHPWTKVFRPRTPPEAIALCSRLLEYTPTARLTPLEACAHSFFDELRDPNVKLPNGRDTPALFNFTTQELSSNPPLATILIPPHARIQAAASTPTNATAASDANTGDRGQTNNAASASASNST
Assay [6] concerns the target Mitogen-activated protein kinase 1 (Homo sapiens) (UniProt P28482).
Assay [7] deals with T1, Aurora kinase A (Homo sapiens) (UniProt O14965).
T1 sequence (whole entry): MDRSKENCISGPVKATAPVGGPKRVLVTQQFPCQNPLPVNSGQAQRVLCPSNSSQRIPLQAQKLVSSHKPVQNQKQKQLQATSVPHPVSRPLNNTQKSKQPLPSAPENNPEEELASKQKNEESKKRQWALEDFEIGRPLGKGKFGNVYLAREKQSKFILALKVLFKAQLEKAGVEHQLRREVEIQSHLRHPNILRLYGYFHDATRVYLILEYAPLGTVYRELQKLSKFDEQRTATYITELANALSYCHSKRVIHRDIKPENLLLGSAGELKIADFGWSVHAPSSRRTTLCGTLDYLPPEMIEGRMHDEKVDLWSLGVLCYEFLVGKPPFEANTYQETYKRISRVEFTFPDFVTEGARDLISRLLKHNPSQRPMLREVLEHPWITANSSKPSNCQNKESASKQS

Assay [8] deals with T2, Transcription intermediary factor 1-alpha (Homo sapiens) (UniProt O15164).
T2 sequence (whole entry): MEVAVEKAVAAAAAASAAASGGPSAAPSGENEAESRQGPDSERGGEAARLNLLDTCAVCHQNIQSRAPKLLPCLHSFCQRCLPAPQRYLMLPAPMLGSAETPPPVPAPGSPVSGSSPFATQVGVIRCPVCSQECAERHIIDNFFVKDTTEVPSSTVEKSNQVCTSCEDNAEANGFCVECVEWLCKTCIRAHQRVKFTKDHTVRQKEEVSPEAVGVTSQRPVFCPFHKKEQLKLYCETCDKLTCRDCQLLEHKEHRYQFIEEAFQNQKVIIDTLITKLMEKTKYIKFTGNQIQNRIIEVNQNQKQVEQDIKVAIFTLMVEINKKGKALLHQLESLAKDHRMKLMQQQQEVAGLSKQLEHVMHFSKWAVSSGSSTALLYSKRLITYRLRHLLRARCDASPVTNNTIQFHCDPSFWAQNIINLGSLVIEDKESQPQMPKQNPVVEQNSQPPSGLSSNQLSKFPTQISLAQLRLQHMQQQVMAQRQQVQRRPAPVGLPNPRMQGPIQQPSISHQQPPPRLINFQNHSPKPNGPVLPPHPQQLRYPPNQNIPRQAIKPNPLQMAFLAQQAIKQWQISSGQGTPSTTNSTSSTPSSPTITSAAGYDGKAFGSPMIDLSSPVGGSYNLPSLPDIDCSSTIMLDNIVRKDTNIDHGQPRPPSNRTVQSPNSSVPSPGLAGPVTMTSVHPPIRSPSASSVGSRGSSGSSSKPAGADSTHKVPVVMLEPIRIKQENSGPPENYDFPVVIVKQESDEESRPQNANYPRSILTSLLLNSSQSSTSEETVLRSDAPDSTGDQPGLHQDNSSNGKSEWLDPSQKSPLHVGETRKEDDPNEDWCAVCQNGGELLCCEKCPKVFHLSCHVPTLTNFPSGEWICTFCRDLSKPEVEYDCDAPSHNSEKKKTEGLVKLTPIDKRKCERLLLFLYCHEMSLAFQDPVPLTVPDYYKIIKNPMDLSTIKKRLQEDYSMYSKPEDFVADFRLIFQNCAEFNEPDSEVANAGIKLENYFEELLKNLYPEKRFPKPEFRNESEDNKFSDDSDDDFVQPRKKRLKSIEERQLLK

Sequence of Mitogen-activated protein kinase 1 (Homo sapiens) (P28482 whole entry): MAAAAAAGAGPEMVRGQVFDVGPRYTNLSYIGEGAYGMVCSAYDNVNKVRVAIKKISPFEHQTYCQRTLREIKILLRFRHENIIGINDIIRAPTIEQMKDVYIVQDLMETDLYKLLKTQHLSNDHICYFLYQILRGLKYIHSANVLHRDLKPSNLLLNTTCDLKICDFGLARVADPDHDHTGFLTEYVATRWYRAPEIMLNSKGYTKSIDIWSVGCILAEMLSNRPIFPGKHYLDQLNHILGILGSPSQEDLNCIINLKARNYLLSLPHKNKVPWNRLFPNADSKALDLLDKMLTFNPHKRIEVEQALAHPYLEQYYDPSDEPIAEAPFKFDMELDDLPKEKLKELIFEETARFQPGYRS
Sequence of Casein kinase I isoform delta (Homo sapiens) (P48730 whole entry, looked up, canonical isoform): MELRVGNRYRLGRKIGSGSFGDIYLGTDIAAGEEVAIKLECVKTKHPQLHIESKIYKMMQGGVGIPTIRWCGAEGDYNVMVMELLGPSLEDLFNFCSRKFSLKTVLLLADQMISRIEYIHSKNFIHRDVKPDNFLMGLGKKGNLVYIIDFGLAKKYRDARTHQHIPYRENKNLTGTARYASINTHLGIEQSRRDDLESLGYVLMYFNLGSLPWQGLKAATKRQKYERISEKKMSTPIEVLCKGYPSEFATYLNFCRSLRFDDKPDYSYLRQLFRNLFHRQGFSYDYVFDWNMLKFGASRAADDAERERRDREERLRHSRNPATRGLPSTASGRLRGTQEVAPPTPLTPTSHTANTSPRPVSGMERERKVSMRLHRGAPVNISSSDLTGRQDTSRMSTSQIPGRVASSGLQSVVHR

With `O=C1Nc2ccccc2C2(CCN(CC(Cc3ccccc3)Nc3nc4ccc(F)cc4s3)CC2)N1` (stereo not drawn), the ΔTm (usually the shift of the melting midpoint relative to a reference) in assay [1] was 0.77 °C; in assay [2], -4.21 °C; in assay [3], -0.52 °C; in assay [4], -0.49 °C; in assay [5], -1.4 °C; in assay [6] it was -0.14 °C. Further, the ΔTm in assay [7] is -2.22 °C; in assay [8] it was 0.18 °C.
Take `C[C@]1(c2nc3c(C(N)=O)cccc3[nH]2)CCCN1`: the thermal shift (ΔTm) was 0.02 °C in assay [1]; -2.57 °C in assay [2]; -0.1 °C in assay [3]; 0.16 °C in assay [4]; -0.63 °C in assay [5]; -0.01 °C in assay [6]. Also, the ΔTm is -1.66 °C in assay [7] and 1.28 °C in assay [8].
`CCN(CC)CCCC[C@H](NC(=O)[C@H](CC(C)C)NC(=O)[C@H](C)NC(=O)[C@H](Cc1ccccc1)NC(=O)c1ccc(C(C)(C)C)cc1)C(=O)N[C@@H](CO)C(=O)OC` ({Benzoyl(4-tBu)}-FAL[Lys(Et2)]S-OMe): the ΔTm was 0.51 °C in assay [1]; -1.71 °C in assay [2]; -0.26 °C in assay [3]; 0.5 °C in assay [4]; -1.01 °C in assay [5]; 0.31 °C in assay [6]. Besides, the results for the ΔTm in assay [7] and in assay [8] were -1.22 °C and -1.11 °C, respectively.
`O=c1c2nnc(C3CCOCC3)n2cc(Br)n1CC1CCCC1`: the ΔTm in assay [1] is 0.74 °C; in assay [2], -2.93 °C; in assay [3] it was 0.35 °C; in assay [4], -0.32 °C; in assay [5] it was -0.29 °C; in assay [6] it was 0.23 °C. For the same compound, the ΔTm was -1.77 °C in assay [7] and -0.67 °C in assay [8].
As for `O=C(Cc1ccccc1)c1cc(O)c(O)c([N+](=O)[O-])c1`, the ΔTm in assay [1] is 0.39 °C; in assay [2], -1.83 °C; in assay [3], 0.33 °C; in assay [4], -0.3 °C; in assay [5], -0.88 °C; in assay [6], 0.35 °C. Moreover, the ΔTm was determined as 0 °C in assay [7] and 1.83 °C in assay [8].
Consider `Cc1cccc(N/N=C(\C(=O)c2cccs2)C(=O)C(F)(F)F)c1`, for which the ΔTm in assay [1] was 0.48 °C; in assay [2] it was -1.9 °C; in assay [3] it was 0.44 °C; in assay [4], -0.01 °C; in assay [5] it was -0.93 °C; in assay [6] it was 0.19 °C. For the same compound, the figures for the ΔTm in assay [7] and in assay [8] were -1.9 °C and -1.89 °C, respectively.
`O=C(CN1CCN(C(=O)c2ccco2)CC1)Nc1cc(C(F)(F)F)ccc1Cl`: the ΔTm in assay [1] is 0.19 °C; in assay [2], 2.01 °C; in assay [3], 0.06 °C; in assay [4], -0.11 °C; in assay [5], -0.95 °C; in assay [6], 0.07 °C. Besides, the ΔTm in assay [7] was -1.45 °C; in assay [8], 0.51 °C.
Consider `CC(=O)N[C@@H](Cc1ccc(O)cc1)C(=O)N[C@H](C(=O)N[C@@H](C)C(=O)N[C@@H](CC(=O)O)C(=O)COC(=O)c1c(C)cccc1C)C(C)C`, for which the ΔTm is 0.26 °C in assay [1]; -2.81 °C in assay [2]; 0.14 °C in assay [3]; 0.17 °C in assay [4]; -0.23 °C in assay [5]; -0.06 °C in assay [6]. Moreover, the ΔTm in assay [7] is -0.54 °C; in assay [8], -0.84 °C.
Take `CC[C@H](C)[C@H](NC(C)=O)C(=O)N[C@@H](CCC(=O)O)C(=O)N[C@H](C(=O)N[C@H](C=O)CC(=O)O)[C@@H](C)O` (Ac-IETD-aldehyde): the ΔTm in assay [1] was 0.22 °C; in assay [2], -2.51 °C; in assay [3], -0.65 °C; in assay [4], 0.05 °C; in assay [5], -1.72 °C; in assay [6] it was -0.3 °C. Besides, the ΔTm in assay [7] was -1.5 °C; in assay [8], -1.13 °C.
Regarding `Cc1cc(C(=O)N2CCN(C3CN(C(=O)c4ccc(-c5ccccc5)cc4)C3)CC2)no1`, the ΔTm in assay [1] was 0.78 °C; in assay [2], -2.08 °C; in assay [3], -0.01 °C; in assay [4] it was 0.33 °C; in assay [5], 0 °C; in assay [6], 0.28 °C. Further, the ΔTm in assay [7] was 0 °C; in assay [8], -0.09 °C.
On to `Nc1nc2cc(CC[C@H]3C[C@@H](n4ccc5c(N)ncnc54)[C@H](O)[C@@H]3O)ccc2cc1Br`, for which the ΔTm in assay [1] is 2.92 °C; in assay [2], -1.76 °C; in assay [3], -4.38 °C; in assay [4], 4.13 °C; in assay [5], -8.32 °C; in assay [6], -17 °C. In addition, the ΔTm was -10 °C in assay [7] and -0.53 °C in assay [8].
